Reference: PubChem BioAssay (NCI)
The panel holds about 79,000 compounds, 15% with a hit somewhere; the sample as a whole holds those more often. A number with no mark means an inactive call. Calls of active or inactive are those of the source. No stated cut-off is given here; in the data, active means growth inhibition above about 70%; inactive means the rest.

Columns and labels:
[1] = NCI Yeast Anticancer Drug Screen. Data for the rad50 strain (AID 155);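 further: 0% = growth of vehicle-only cultures of the same strain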; conditions: S. cerevisiae rad50 strain growth inhibition, active compounds read high
Procedure, shortened: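 Cells are treated with compound, grown, and their growth is then scored against vehicle-only cultures of the same repair-deficient yeast strain.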

[2] = NCI Yeast Anticancer Drug Screen. Data for the mec2-1 strain (AID 157); conditions: S. cerevisiae mec2-1 strain, active compounds read high
Procedure, shortened: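 Test agents were screened against the mec2-1 yeast strain, with defined DNA repair or cell cycle alteration. Growth was scored as inhibition against vehicle-only controls.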

[3] = NCI Yeast Anticancer Drug Screen. Data for the sgs1 mgt1 strain (AID 161);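 further: 0% = growth of cultures given vehicle only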; conditions: S. cerevisiae sgs1 mgt1 strain, active compounds read high
Procedure, shortened: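 Genetically altered yeast, compound exposure, growth inhibition relative to vehicle.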

[4] = NCI Yeast Anticancer Drug Screen. Data for the cln2 rad14 strain (AID 165);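 further: 0% = growth equal to vehicle treated cultures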; conditions: S. cerevisiae cln2 rad14 strain, active compounds read high
Procedure, shortened: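 Growth of compound-exposed yeast (cln2 rad14 genotype) measured and expressed as inhibition relative to vehicle.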

[5] = NCI Yeast Anticancer Drug Screen. Data for the bub3 strain (AID 167); conditions: S. cerevisiae bub3 mutant strain, active compounds read high
Procedure, shortened: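 Part of a panel of yeast mutants defective in DNA damage repair or cell cycle regulation. Each strain is grown with compound, and inhibition is calculated relative to solvent-treated cultures.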

[6] = NCI Yeast Anticancer Drug Screen. Data for the mlh1 rad18 strain (AID 175); conditions: S. cerevisiae mlh1 rad18 strain growth inhibition, active compounds read high
Procedure, shortened: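 In this whole-cell yeast screen, a strain with altered DNA damage repair is challenged with compound, and its growth is measured against matched vehicle-treated controls.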

[7] = at 5.0 µM (retest, dose inferred, filed as 0.5)
[8] = at 50.0 µM (retest, dose inferred, filed as 5.0)

SMILES | growth inhibition [1, 7] [%] | growth inhibition [1, 8] | growth inhibition ([1]; at 50.0 µM) | growth inhibition [2, 7] [%] | growth inhibition [2, 8] | growth inhibition ([2]; at 50.0 µM) | growth inhibition [3, 7] [%] | growth inhibition [3, 8] | growth inhibition ([3]; at 50.0 µM) | growth inhibition [4, 7] [%] | growth inhibition [4, 8] | growth inhibition ([4]; at 50.0 µM) | growth inhibition [5, 7] | growth inhibition [5, 8] | growth inhibition ([5]; at 50.0 µM) | growth inhibition [6, 7] [%] | growth inhibition [6, 8] | growth inhibition ([6]; at 50.0 µM)
CCCN(CCC)CC(O)c1cc(-c2ccccc2)nc2c(Cl)cc(Cl)cc12 (stereo unspecified) | 3 | 90% (active) | 98.3% (active) | -2 | 100% (active) | 98.2% (active) | 2 | 81% (active) | 98% (active) | -5 | 99% (active) | 97.8% (active) | -1% | 99% (active) | 98.2% (active) | -2 | 94% (active) | 92.2% (active)
CCC1(C)CCC2(C)C(CCC3C4(C)CCCC32OC4=O)C1 (stereo unspecified) | 16 | 93% (active) | 97.5% (active) | -2 | 96% (active) | 94.3% (active) | 2 | 97% (active) | 96.8% (active) | -9 | 92% (active) | 91.9% (active) | 15% | 98% (active) | 96.2% (active) | -10 | 92% (active) | 92.2% (active)
CC/C(=C(\CC)c1ccc(O)c(CN(C)C)c1)c1ccc(OC)cc1 | 9 | 87% (active) | 98.5% (active) | 9 | 84% (active) | 86.3% (active) | 12 | 99% (active) | 99.6% (active) | 0 | 98% (active) | 97.8% (active) | -28% | 95% (active) | 94.8% (active) | 3 | 98% (active) | 98.6% (active)
O=C(NNC(=O)c1cccc(C(=O)NNC(=O)c2ccc(Cl)c(Cl)c2)n1)c1ccc(Cl)c(Cl)c1 | 35 | 64% | 44.5% | 37 | 66% | 45.8% | 47 | 62% | 52.7% | 54 | 76% (active) | 81.4% (active) | 61% | 80% (active) | 70.2% (active) | 49 | 71% (active) | 51.4%
CC(C)(CN1CCCCC1)C(=O)CC(SCCS(=O)(=O)O)c1ccc(Cl)cc1 (stereo unspecified) | 16 | 88% (active) | 19.2% | -4 | 91% (active) | 3.7% | -9 | 85% (active) | 39.1% | -1 | 91% (active) | 55.7% | -13% | 97% (active) | 25.6% | 1 | 89% (active) | 11.1%
CC(C)CC(CC(C)C)OP(=O)(O)OC(CC(C)C)CC(C)C | 7 | 76% (active) | 80.1% (active) | 11 | 72% (active) | 82.5% (active) | 9 | 71% (active) | 77.2% (active) | 13 | 78% (active) | 85% (active) | 9% | 78% (active) | 70.5% (active) | 9 | 82% (active) | 79.3% (active)
OCC(CO)C1c2cccc3ccc4cccc1c4c23 | 0 | 30% | 64.5% | -3 | 24% | 17.8% | -2 | 46% | 85.7% (active) | -6 | 37% | 67.3% | 13% | 42% | 53.5% | -4 | 49% | 81.4% (active)
C/C(=N\NC(=S)N1CCN(c2ccccn2)CC1)c1ccccn1 | 46 | 99% (active) | 87.7% (active) | 35 | 100% (active) | 90.2% (active) | 35 | 99% (active) | 89.8% (active) | 21 | 98% (active) | 83.2% (active) | 63% | 100% (active) | 90.1% (active) | 58 | 99% (active) | 88.3% (active)
COc1ccc(OC)c2c(C(=O)O)c(C(C)c3ccccc3)ccc12 (stereo unspecified) | -1 | 70% (active) | 85.8% (active) | 3 | 73% (active) | 91.2% (active) | 2 | 64% | 91.2% (active) | 1 | 74% (active) | 96.2% (active) | -6% | 65% | 81.7% (active) | 3 | 75% (active) | 92.3% (active)
CCc1cccc(C(C)(C)C)c1NC(=S)N/C=C(\c1ccccc1)S(=O)Cc1ccccc1 (stereo unspecified) | 2 | 77% (active) | 68.4% | 7 | 70% (active) | 46.2% | 10 | 56% | 68.2% | -15 | 45% | 33.5% | -23% | 25% | 73.4% (active) | 14 | 62% | 69.8%
O=C(CCN(Cc1ccccc1)Cc1ccccc1)c1ccc2ccccc2c1 | 30 | 55% | 76.2% (active) | 28 | 58% | 55.6% | 59 | 89% (active) | 90.6% (active) | 33 | 61% | 83.8% (active) | 45% | 69% | 60.1% | 35 | 68% | 81.4% (active)
CCOC(=O)N1CCN(CCCOc2ccc(Cl)cc2Cc2ccccc2)CC1 | 29 | 100% (active) | 99.7% (active) | 26 | 100% (active) | 99.7% (active) | 59 | 100% (active) | 99.8% (active) | 30 | 99% (active) | 99.5% (active) | 89% (active) | 100% (active) | 99.5% (active) | 24 | 100% (active) | 99.7% (active)
